A number with no mark means an inactive call. Results filed as inconclusive are left out. This is one part of the list. Activity calls are given as the source filed them. Unless noted, calls come from the whole dose curve; as a rule, active = well fitted curve in the direction sought with a large enough effect; inconclusive = small, poorly fitted or top-dose-only effect, or another doubt; inactive = no such curve, though single readings can be large; an effect the other way counts as inactive or inconclusive.

The target of test [1] is Tumor susceptibility gene 101 protein (Homo sapiens) (UniProt Q99816). As to the kind of experiment: qHTS Assay for Iinhibitors of HIV-1 Budding by Blocking the Interaction of PTAP/TSG101: Hit Validation (AID 651600). Note: potency is the fitted concentration of half-maximal effect; nearly all actives have a fitted effect of over 70% in size. The gist of the method: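 Measuring PTAP–Tsg101 interaction by FP: protein at 10 uM and fluorescent peptide at 50 nM (final), buffer 10 mM HEPES pH 7.5 with 0.15 M NaCl, 3 mM EDTA, 0.1 mM TCEP, 0.01% Tween 20; 20 min incubation, r.t.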
Tumor susceptibility gene 101 protein (Homo sapiens), sequence (Q99816 whole entry, looked up): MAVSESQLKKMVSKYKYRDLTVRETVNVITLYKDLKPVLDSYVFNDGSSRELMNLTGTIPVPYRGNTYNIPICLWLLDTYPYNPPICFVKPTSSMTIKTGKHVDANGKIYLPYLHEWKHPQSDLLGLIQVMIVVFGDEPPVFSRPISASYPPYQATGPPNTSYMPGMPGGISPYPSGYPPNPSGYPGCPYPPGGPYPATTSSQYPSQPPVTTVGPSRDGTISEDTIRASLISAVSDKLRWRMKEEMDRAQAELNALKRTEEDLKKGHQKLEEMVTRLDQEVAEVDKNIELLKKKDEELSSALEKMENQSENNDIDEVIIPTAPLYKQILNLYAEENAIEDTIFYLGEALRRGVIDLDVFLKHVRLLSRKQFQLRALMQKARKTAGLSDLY

The target of test [2] is Rap guanine nucleotide exchange factor 3 (Homo sapiens) (UniProt O95398). Kind of test: Confirmatory qHTS for antagonist of cAMP-regulated guanine nucleotide exchange factor 3 (EPAC1) (AID 1645880).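 For activity, negative = inhibition: plate controls were DMSO only for no effect and full effect of the ATA control for full effect.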 Note: nearly all actives have a fitted effect of over 55% in size. Note: potency is the fitted concentration of half-maximal effect. Particulars: EPAC1 Rap1B-BODIPY-GDP exchange, fluorescence; activity, negative = inhibition: at 115 µM (top of the series). The method, boiled down: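 Released BODIPY-GDP fluoresces less than Rap1-bound BODIPY-GDP; the signal is followed at 480/540 nm at 5-min intervals over 30 min, after 5 min at room temperature. Reactions contain 100 nM EPAC1, 250 nM RAP1B-BODIPY-GDP and 50 uM GDP; results are normalized to ATA and DMSO.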
Rap guanine nucleotide exchange factor 3 (Homo sapiens), sequence (O95398 whole entry, looked up): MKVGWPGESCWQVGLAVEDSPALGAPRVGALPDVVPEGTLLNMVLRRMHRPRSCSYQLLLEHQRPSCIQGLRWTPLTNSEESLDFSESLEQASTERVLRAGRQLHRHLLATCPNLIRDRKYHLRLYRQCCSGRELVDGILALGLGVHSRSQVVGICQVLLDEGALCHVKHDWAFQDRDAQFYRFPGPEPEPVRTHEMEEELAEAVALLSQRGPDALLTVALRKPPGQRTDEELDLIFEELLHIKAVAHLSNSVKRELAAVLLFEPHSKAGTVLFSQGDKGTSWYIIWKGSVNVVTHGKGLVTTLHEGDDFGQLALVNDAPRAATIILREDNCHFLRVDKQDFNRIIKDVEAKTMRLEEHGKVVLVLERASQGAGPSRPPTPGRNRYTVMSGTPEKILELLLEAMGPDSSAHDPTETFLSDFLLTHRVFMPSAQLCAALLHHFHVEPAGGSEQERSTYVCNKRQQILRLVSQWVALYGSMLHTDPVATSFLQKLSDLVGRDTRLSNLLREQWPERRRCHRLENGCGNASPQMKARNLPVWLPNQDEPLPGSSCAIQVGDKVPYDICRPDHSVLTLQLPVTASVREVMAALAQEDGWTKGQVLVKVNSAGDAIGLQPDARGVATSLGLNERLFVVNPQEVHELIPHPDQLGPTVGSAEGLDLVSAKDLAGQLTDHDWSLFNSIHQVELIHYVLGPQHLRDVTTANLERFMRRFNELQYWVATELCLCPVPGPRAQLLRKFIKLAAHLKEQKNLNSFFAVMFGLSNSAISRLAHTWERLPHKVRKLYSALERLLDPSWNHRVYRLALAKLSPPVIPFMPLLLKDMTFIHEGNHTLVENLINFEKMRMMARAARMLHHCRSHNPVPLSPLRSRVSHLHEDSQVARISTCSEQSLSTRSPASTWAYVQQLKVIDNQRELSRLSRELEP

Test [3] shares this target. Kind of test: Confirmatory qHTS for agonist of cAMP-regulated guanine nucleotide exchange factor 3 (EPAC1) (AID 1645881).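 For activation: EPAC1 catalysed release of BODIPY-GDP from Rap1B seen as fluorescence loss; 100% = effect of cAMP agonist control.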 Note: nearly all actives have a fitted effect of over 75% in size. Note: potency is the fitted concentration of half-maximal effect.
The target of test [4] is Rap guanine nucleotide exchange factor 4 (Homo sapiens) (UniProt Q8WZA2). Kind of test: Confirmatory qHTS for agonist of cAMP-regulated guanine nucleotide exchange factor 4 (EPAC2) (AID 1645884).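 Note: nucleotide exchange releases bodipy-GDP from Rap1 and this lowers its fluorescence; nearly all actives have a fitted effect of over 65% in size.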 Note: potency is the fitted concentration of half-maximal effect.
Rap guanine nucleotide exchange factor 4 (Homo sapiens), sequence (Q8WZA2 whole entry, looked up): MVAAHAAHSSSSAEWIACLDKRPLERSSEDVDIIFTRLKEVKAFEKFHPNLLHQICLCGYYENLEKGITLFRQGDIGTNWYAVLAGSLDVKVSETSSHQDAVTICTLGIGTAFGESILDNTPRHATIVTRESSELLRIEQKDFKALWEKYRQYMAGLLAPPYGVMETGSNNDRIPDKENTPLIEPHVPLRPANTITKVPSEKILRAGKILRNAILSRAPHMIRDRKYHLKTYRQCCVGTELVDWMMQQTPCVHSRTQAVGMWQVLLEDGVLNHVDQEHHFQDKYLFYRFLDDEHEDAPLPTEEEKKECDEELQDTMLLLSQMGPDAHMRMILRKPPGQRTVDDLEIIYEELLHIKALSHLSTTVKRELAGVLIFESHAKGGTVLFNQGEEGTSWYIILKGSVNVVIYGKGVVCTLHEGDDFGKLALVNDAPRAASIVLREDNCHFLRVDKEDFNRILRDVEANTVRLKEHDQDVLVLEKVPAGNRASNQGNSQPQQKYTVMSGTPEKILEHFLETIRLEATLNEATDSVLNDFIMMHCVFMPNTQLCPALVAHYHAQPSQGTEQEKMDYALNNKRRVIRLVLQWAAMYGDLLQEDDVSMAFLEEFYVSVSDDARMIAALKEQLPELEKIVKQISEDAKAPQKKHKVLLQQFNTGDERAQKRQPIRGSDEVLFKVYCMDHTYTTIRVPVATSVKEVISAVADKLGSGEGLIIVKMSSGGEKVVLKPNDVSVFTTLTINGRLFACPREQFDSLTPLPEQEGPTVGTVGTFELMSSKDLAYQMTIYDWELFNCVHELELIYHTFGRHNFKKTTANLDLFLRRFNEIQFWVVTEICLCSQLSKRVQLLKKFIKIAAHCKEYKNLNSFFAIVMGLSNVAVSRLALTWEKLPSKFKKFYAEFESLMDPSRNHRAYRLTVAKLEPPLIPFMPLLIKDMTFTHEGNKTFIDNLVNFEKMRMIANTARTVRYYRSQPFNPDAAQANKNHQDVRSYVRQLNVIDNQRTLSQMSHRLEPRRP
The target is the same in test [5]. As to the kind of experiment: Confirmatory qHTS for antagonist of cAMP-regulated guanine nucleotide exchange factor 4 (EPAC2) (AID 1645885). Note: nearly all actives have a fitted effect of over 25% in size. Note: potency is the fitted concentration of half-maximal effect.
Test [6] concerns the target Rap guanine nucleotide exchange factor 3 (Homo sapiens) (UniProt O95398). As to the kind of experiment: Counterscreen qHTS for agonist of cAMP-regulated guanine nucleotide exchange factor 3 (EPAC1) (AID 1645889). For activation: % of control where 0% means no effect. Note: nearly all actives have a fitted effect of over 40% in size. Note: potency is the fitted concentration of half-maximal effect. The method, boiled down:
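Rap1B-BODIPY-GDP 250 nM + GDP 50 uM; cpds 7-pt, final 9.74 nM–152 uM (activator mode) or from 7.32 nM upwards (inhibitor mode); RT; FI 480/540 nm at 5 and 30 min, then ± cAMP, reread.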

The target of test [7] is Cytochrome P450 1A2 (Homo sapiens) (UniProt P05177). Kind of test: p450-cyp1a2 (AID 410; calls by dose curve; note: potency is the fitted concentration of half-maximal effect). The gist of the method: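 O-Demethylation of luciferin 6' methyl ether by human CYP1A2 is monitored as luciferase luminescence. Substrate sits at Km (100uM); enzyme is 20nM. Values are scaled to 57 uM furafylline as maximal inhibition.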
Cytochrome P450 1A2 (Homo sapiens), sequence (P05177 whole entry, looked up): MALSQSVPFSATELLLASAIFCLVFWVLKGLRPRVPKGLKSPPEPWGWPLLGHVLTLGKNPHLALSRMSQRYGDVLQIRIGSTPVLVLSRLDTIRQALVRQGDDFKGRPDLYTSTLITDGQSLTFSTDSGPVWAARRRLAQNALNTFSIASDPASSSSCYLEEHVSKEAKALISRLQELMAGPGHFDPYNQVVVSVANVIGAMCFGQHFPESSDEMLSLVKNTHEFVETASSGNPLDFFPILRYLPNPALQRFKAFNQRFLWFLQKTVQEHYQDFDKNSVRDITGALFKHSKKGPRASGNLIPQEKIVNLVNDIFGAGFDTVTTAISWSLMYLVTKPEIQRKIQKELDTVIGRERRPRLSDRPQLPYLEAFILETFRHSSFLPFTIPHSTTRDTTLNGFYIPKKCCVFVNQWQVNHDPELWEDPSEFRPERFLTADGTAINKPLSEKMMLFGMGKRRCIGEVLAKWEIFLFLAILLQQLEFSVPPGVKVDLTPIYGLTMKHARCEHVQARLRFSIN
Test [8] is described as follows: NFAT Signaling Pathway (AID 444; active = well fitted curve in either direction with a large enough effect, not every such curve was filed as active;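 note: carbachol stimulus at about its EC50 of 1 µM final; % is set by controls: 0 for no effect and ±100 for the full control effect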). Particulars: Jurkat NFAT-bla M1, carbachol, beta-lactamase ratio, 5 h; at 7.69 µM (top of the series) unless noted. The gist of the method:
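Read-out: CCF4 FRET ratio (460 nm/530 nm) after 1 h RT dye loading, used for %activity and AC50 from titration series. Cells: Jurkat NFAT-β-lactamase/M1 line, treated with compound plus 1 uM carbachol for 5 h, 37 °C.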

Test [9] can be described thus: Stat Signaling Pathway (AID 446; active = well fitted curve in either direction with a large enough effect, not every such curve was filed as active;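 note: ME-180 cervical cancer cells given 40 pM IL-6 alongside compound; SIE-controlled beta-lactamase reporter measured as 460/530 nm FRET emission ratio; % is set by controls: 0 for no effect and ±100 for the full control effect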). The gist of the method:
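Emission at 460 and 530 nm (excitation 405 nm) reports SIE-controlled beta-lactamase in ME-180 cells. Cells received compound with 40 pM IL-6 for 5 hrs at 37 C; data scaled between 300 pM IL-6 and 125 nM JAK-inhibitor controls.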

In test [10] the target is Glucocorticoid receptor (Homo sapiens) (UniProt P04150). Kind of test: GR-GFP Redistribution (AID 450;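 active = compounds whose dose series gives a full or clear partial fitted curve of increased nuclear translocation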; note: potency is the fitted concentration of half-maximal effect). Conditions: U2OS GR-GFP nuclear translocation, laser cytometry, 2 h.
Glucocorticoid receptor (Homo sapiens), sequence (P04150 whole entry, looked up, the tested form may be a part): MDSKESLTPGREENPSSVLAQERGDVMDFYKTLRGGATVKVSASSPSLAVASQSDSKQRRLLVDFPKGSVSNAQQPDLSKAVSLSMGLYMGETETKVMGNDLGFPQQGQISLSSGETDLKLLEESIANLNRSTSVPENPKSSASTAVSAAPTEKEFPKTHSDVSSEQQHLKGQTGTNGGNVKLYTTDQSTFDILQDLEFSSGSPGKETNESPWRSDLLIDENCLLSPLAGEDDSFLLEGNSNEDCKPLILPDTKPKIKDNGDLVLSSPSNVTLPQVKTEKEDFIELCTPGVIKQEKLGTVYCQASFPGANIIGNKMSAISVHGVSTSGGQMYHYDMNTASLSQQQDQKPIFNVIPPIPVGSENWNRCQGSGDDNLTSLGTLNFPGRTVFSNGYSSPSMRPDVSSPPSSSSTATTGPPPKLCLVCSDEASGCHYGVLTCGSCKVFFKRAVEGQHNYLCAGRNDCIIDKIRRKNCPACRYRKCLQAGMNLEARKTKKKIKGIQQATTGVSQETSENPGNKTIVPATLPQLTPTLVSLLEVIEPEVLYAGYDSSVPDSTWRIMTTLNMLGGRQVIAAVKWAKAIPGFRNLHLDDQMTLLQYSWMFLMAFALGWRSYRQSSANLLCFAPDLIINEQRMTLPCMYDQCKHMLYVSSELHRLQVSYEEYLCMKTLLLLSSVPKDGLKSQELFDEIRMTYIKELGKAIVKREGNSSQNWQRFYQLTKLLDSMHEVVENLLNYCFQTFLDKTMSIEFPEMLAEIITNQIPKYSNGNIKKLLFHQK
Test [11] shares this target. As to the kind of experiment: GR-EFC Redistribution (AID 451; calls by dose curve; note: potency is the fitted concentration of half-maximal effect). Particulars: CHO-K1 GR-EFC translocation, beta-gal luminescence, 2 h. The gist of the method: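 Translocation of GR-ED fusion to nuclear EA restores b-gal, read by luminescence after 1 h room-temperature detection. Engineered CHO-K1 biosensor cells, 1,000/well, exposed 2 h at 37 C to titrations up to 46 uM final.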

Test [12] concerns the target Cytochrome P450 3A4 (Homo sapiens) (UniProt P08684). As to the kind of experiment: qHTS Assay for Activators of Cytochrome P450 3A4 (AID 885). Note: nearly all actives have a fitted effect of over 65% in size. The gist of the method:
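Activators are scored by enhanced luminescence from CYP3A4 conversion of luciferin-PPXE (25uM, equal to KM) to luciferin, after 60 min at RT with an NADPH-regenerating system.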

Test [13] has as its target Cytochrome P450 2C19 (Homo sapiens) (UniProt P33261). Kind of test: qHTS Assay for Inhibitors and Substrates of Cytochrome P450 2C19 (AID 899). Note: potency is the fitted concentration of half-maximal effect; nearly all actives have a fitted effect of over 60% in size. The gist of the method: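 Reactions contain 5nM enzyme, 10uM Luciferin-H EGE (KM) and 50mM KPO4; compound preincubates 10 min at 37C, NADPH regeneration starts turnover for 60 min. Luminescence after detection reagent gives activity.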

Test [14] is described as follows: Confirmation and Secondary Assay for Modulators of Hemoglobin Beta Chain Splicing at IVS2 654 locus (AID 910).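 Note: HeLa cells stably carrying EGFP split by mutant beta-globin IVS2-654 intron; per-well total GFP intensity by laser scanning cytometry after 2-day treatment; % of control where 0% means no effect.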 The method, boiled down: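 Readout: per-well total peak green fluorescence (488 nm ex, 500–520 nm em) from objects 5–250 µm, reflecting correct splicing of an EGFP-654 reporter. Compounds were applied for 2 days at 37 °C to overnight-plated HeLa EGFP-654 cells; controls were DMSO and 500 nM IVS2-654 PNA.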

Test [15] can be described thus: Confirmation and Secondary Assay for Modulators of Hemoglobin Beta Chain Splicing at IVS2 705 locus (AID 930).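 Note: HeLa cells stably expressing the EGFP-705 splicing reporter; % of control where 0% means no effect.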 The method, boiled down: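 Restored EGFP fluorescence after 2-day compound exposure reports splicing correction in IVS2-705 EGFP reporter HeLa cells; positive control was 500 nM splice-blocking PNA oligo. Signal measured as well total peak GFP intensity (488 nm excitation).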

The target in test [16] is Ubiquitin carboxyl-terminal hydrolase 1 (Homo sapiens) (UniProt O94782). Kind of test: Inhibitors of USP1/UAF1: Pilot qHTS (AID 504865).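 Note: rhodamine fluorescence freed from ubiquitin-rhodamine substrate followed over time; top concentration of the series differs between compounds; % is set by controls: 0 for no effect and ±100 for the full control effect; nearly all actives have a fitted effect of over 35% in size.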 The method, boiled down: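 Enzyme-free wells gave the negative control, while test wells held 1nM USP1/UAF1 preincubated with compound for 15 min at room temperature. Ub-Rho at 150nM final started the reaction, and fluorescence at 480/540 nm was recorded kinetically.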

The target in test [17] is Lysosomal acid glucosylceramidase (Homo sapiens) (UniProt P04062). Kind of test: Glucocerebrosidase-p2 (AID 348; in the data active = potency below about 10 µM; note: potency is the fitted concentration of half-maximal effect). Conditions: purified GBA, blue fluorogenic substrate, 40 min. The method, boiled down:
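Normal human glucocerebrosidase (0.2 nM) with blue fluorogenic substrate (80 uM final) in citrate/phosphate pH 5.9 with 10mM sodium taurocholate, 0.01% tween-20; 40 min RT, NaOH/glycine stop; fluorescence Ex 365/Em 440; AC50 from a titration from 0.6 nM upwards.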

Test [18] is described as follows: AP1 Signaling Pathway (AID 357; active = well fitted curve in either direction with a large enough effect, not every such curve was filed as active;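 note: ME-180 reporter cells stimulated with EGF at its EC50 level; % is set by controls: 0 for no effect and ±100 for the full control effect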). Particulars: ME-180 (cervical carcinoma) AP-1-bla reporter, EGF-induced, beta-lactamase ratio, 5 h; at 7.69 µM (top of the series) unless noted. The gist of the method:
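Modulation of EGF-driven AP-1 transcription was assessed with a beta-lactamase reporter in ME-180 cells. Compound and EC50 EGF were co-incubated 5 hours at 37 °C before 2.5-hour CCF4 loading at room temperature and dual-emission reading.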

The target in test [19] is 3',5'-cyclic-AMP phosphodiesterase 4B (Homo sapiens) (UniProt Q07343). As to the kind of experiment: qHTS Assay for Inhibitors of PDE-IV (AID 607; active = well fitted activation curve with a large enough effect in the main read-out, with a control signal flat, not every such curve was filed as active; note: % of control where 0% means no effect). The gist of the method: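 The readout is membrane depolarisation from a cAMP-sensing CNG channel, detected with a potential dye at ex 535/em 590. Cells were HEK293-derived (endogenous PDE-IV) at 1000 cells/well, titrated up to 22.9 uM final.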

Test [20] has as its target Vitamin D3 receptor (Homo sapiens) (UniProt P11473). As to the kind of experiment: qHTS for Inhibitors of the vitamin D receptor (VDR): Hit Validation in Primary Screen (AID 602199). Note: potency is the fitted concentration of half-maximal effect. Conditions: VDR-coactivator inhibition assay, qHTS confirmation. The method, boiled down: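 With 800 nM VDR and 5 uM LG19078 agonist present, compounds were incubated 2 h at ambient temperature with Alexa 647-labelled SRC2-3. Displacement was read as polarization at 620/688 nm.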

Test [21] in a line: qHTS for Inhibitors of the vitamin D receptor (VDR): Hit Validation using a Texas Red Assay (AID 602201). Note: % is set by controls: 0 for no effect and ±100 for the full control effect. The gist of the method: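 After a 2-hour room-temperature incubation, polarization of Texas-Red emission was read (Ex 595 nm/Em 615 nm). Final mix contained 7 nM Texas Red, 1.5 uM VDR-LBD and LG19078.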
Test [22] has as its target Vitamin D3 receptor (Homo sapiens) (UniProt P11473). As to the kind of experiment: qHTS for Inhibitors of the vitamin D receptor (VDR): Hit Validation using a Beta-Lactamase Assay (AID 602202). Note: % is set by controls: 0 for no effect and ±100 for the full control effect. The gist of the method: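 Beta-lactamase reporter read-out (447 nm emission of cleaved FRET substrate, 2 h) after 18 h compound exposure of HEK293 cells carrying a VDR-GAL4 fusion and UAS reporter, stimulated with LG190178.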

Test [23] can be described thus: qHTS for Inhibitors of the vitamin D receptor (VDR): Hit Validation using a Cytotoxicity Assay (AID 602204).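 Note: plate controls were DMSO for no effect and high-concentration cycloheximide for full effect; nearly all actives have a fitted effect of over 75% in size.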 The gist of the method: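 Compounds stayed on cells (20,000/well, plated 4 hours earlier) for 18 hours. Viability then taken as ATP content by CellTiter-Glo, read as luminescence after 30 minutes. Controls: high-concentration cycloheximide (positive), DMSO (negative).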

Test [24] addresses DNA polymerase eta (Homo sapiens) (UniProt Q9Y253). Kind of test: qHTS for Inhibitors of Polymerase Eta: Confirmatory Assay for Cherry-picked Compounds (AID 720502). Note: potency is the fitted concentration of half-maximal effect. Particulars: Pol eta primer extension, TAMRA/BHQ fluorescence, 10 min. The method, boiled down:
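The reaction starts with 50 nM final labeled DNA substrate added to Pol eta (10 nM) that had sat with compound for 15 min. TAMRA emission at 598 nm is read at 0 and 10 min.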

Vitamin D3 receptor (Homo sapiens), sequence (P11473 whole entry, looked up, the tested form may be a part): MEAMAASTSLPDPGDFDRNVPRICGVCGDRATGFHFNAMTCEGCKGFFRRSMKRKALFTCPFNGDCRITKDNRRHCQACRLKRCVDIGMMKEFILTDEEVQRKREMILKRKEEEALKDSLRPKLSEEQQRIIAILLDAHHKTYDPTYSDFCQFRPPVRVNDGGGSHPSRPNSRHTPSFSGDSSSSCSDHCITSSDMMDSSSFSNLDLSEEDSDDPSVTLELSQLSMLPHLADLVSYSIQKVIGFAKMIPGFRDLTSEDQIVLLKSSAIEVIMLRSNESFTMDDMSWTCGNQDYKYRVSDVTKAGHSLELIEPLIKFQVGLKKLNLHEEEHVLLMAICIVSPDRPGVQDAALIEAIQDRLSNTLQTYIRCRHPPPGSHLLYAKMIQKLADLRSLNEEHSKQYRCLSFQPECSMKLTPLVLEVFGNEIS
Cytochrome P450 3A4 (Homo sapiens), sequence (P08684 whole entry, looked up): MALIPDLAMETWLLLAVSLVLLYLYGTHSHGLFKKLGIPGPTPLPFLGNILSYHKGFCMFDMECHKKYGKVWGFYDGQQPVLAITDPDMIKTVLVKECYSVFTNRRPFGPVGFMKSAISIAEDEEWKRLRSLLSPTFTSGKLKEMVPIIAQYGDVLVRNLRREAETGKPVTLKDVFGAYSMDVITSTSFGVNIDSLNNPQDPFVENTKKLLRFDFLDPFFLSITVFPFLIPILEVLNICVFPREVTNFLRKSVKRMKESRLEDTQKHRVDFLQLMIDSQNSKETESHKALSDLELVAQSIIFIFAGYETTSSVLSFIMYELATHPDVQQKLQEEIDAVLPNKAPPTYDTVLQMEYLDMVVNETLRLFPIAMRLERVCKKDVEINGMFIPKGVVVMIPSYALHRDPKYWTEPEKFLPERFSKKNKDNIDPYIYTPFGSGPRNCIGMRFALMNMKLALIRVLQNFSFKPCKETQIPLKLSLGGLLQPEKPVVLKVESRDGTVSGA
Cytochrome P450 2C19 (Homo sapiens), sequence (P33261 whole entry, looked up): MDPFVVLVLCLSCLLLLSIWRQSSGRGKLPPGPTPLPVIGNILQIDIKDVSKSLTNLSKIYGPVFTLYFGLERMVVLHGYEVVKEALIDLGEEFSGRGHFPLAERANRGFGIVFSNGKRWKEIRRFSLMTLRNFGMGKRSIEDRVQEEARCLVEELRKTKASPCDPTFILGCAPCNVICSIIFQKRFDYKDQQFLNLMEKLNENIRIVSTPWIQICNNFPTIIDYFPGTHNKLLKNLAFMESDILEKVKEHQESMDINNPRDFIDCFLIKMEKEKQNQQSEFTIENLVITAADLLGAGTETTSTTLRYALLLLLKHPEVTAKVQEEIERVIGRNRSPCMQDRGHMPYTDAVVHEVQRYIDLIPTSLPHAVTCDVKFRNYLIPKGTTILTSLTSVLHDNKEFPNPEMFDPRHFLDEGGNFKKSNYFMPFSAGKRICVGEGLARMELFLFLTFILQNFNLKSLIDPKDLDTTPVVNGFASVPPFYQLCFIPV

Consider `O=C1c2cccc3c(O)ccc(c23)C(=O)N1Cc1ccco1`, for which the Potency was 1.46 µM (active) in [1]; 100 µM (active) in test [3]; 100 µM (active) in test [4]; 67.5 µM (active) in test [5]; 70.8 µM (active) in test [6]. For the same compound, the Potency result in [2] was “inactive”.
As for `O=c1cnc2cnc(Oc3ccccc3)nc2n1Cc1cccs1`, the Potency in test [7] was 7.94 µM (active); in [10], over 9.22 µM; in test [11] it was over 46 µM; in [13], 1.26 µM (active); in test [5], 15.6 µM (active). Moreover, the activity change, negative = inhibition in test [8] is -1.41%. Also, the call in test [9] and in test [12] was inactive. The Potency result in test [2], in test [3] and in [4] was “inactive” throughout.
`O=C1c2cccc3c(O)ccc(c23)C(=O)N1Cc1ccccc1`: the Potency is 2.59 µM (active) in test [1]; 89.1 µM (active) in test [3]; 100 µM (active) in test [4]; 75.7 µM (active) in [5]; 39.8 µM (active) in test [6]. Further, the Potency entry in test [2] is “inactive”.
Take `CCCC(=O)N=C1SC2CS(=O)(=O)CC2N1c1ccc(CC)cc1` (stereo unspecified): the Potency entry in [2], in test [3] and in [5] was “inactive” each time. Moreover, the activation was -7.85% [at 17.1 µM, percent relative to cAMP agonist control] in [4] and -1.33% [at 30.8 µM] in test [6].
Take `CC(=O)Nc1ccc(N2C(=O)c3cccc4c(O)ccc(c34)C2=O)cc1`: the Potency is 2.31 µM (active) in test [1], 79.4 µM (active) in [3], 112 µM (active) in test [4] and 39.8 µM (active) in test [6]. Moreover, the Potency entry in test [2] and in test [5] was “inactive” in each case.
As to `CC1(C)C(OC(=O)CCC(=O)O)CC[C@]2(C)C1CC[C@@]1(C)C2C(=O)C=C2[C@@H]3C[C@@](C)(C(=O)O)CC[C@]3(C)CCC21C` (stereo partly specified), the Potency result in [14], in test [15], in test [16], in test [2], in test [3] and in [4] was “inactive” each time. The Potency in test [5] was 15.6 µM (active).
Consider `O=C(c1ccco1)N1CCC2(CC1)CN(c1cccc(-c3ccccc3)c1)C2`, for which the figures for the Potency in [17], in test [7] and in [11] were over 11.4 µM, 7.94 µM (active) and over 46 µM, respectively. The activity change, negative = inhibition in test [18] was -23.1%. Moreover, in test [9], the call was inactive. Moreover, the Potency entry in test [19], in test [2], in test [3], in test [4] and in test [5] was “inactive” in each case.
For the compound `O=C(O)c1ccc2c(c1)C(=O)N(c1ccc(/C=C/C(=O)c3ccccc3)cc1)C2=O`, the Potency in test [20] is 10.6 µM (active); in test [24], 33.8 µM (active); in test [2], 39.8 µM (active). Further, the Potency result in test [21], in test [22], in [23], in [3] and in test [5] was “inactive” throughout. The activation is 5.43% [at 17.1 µM, percent relative to cAMP agonist control] in test [4] and 8.33% [at 30.8 µM] in test [6].
For `Cc1ccc([N+](=O)[O-])cc1S(=O)(=O)N1CCC(C)CC1`, the Potency result in test [2], in test [3], in test [4], in [5] and in [6] was “inactive” throughout.

(Values after PubChem BioAssay (NCATS).)
